aSyn 5UTR act = Activators via SNCA 5'UTR binding, MLPCN | 300,000 compounds, 7.1% hits | activity score, % (tested at 7.5 µM), hits read low | alpha-synuclein 5'UTR reporter, activators screen; in the data active = activity score below about -60%
Numbers without * were called inactive. A selection follows.

SMILES | aSyn 5UTR act
C/C(=N\Nc1nc2ccccc2[nH]1)c1ccc(C)o1 | -237*
COC(=O)c1ccc(C(=O)NC2CCCc3c2cnn3-c2ccc(C)c(C)c2)cc1 (stereo not given) | 104
COc1cc2c(cc1NC(=O)c1ccccc1F)CCCC2 | -270*
COc1cc2ccccc2cc1C(=O)Nc1ccc(Cc2ccncc2)cc1 | -129*
Cc1cccc(Nc2ccc(NCc3ccccc3)nn2)c1 | -110*
CCCCN1CC(O)=C(c2nc3ccccc3[nH]2)C1=N | -107*
NS(=O)(=O)c1ccc(O)c(NC(=O)c2ccc([N+](=O)[O-])o2)c1 | -62*
CCC1=C/C(=C/N(C)c2ccccc2)C(=O)S1 | -62*
Cc1nn2cc(-c3ccc(Cl)cc3)cnc2c1Cl | -144*
CC1CCc2c(sc(/N=C/c3cccnc3)c2C(N)=O)C1 (stereo not given) | -103*
O=C1c2ccccc2NC(c2cccc([N+](=O)[O-])c2)N1CCc1ccccc1 (stereo not given) | -136*
CC(=O)c1ccc(NC(=O)Nc2cccc(Cl)c2)cc1 | -82*
COc1cc(OC)c(C(=O)/C=C/c2ccccc2)c(O)c1O | -92*
N#CC(c1cccc(Cl)c1)c1ccc2c(C(F)(F)F)cc(C(F)(F)F)nc2n1 (stereo not given) | 97
Cc1cccc(NC(=S)N=Nc2c(O)n(C)c3ccc(S(=O)(=O)N4CCOCC4)cc23)c1 | 83
O=C(COc1ccccc1Cl)Nc1cccnc1 | -128*
COc1ccc(C(=O)CC(=O)c2ccccc2O)cc1 | -218*
C/C(CC(=O)Nc1ccccn1)=N\NC(=O)c1ccc2ccccc2c1 | -64*
CCN(Cc1ccccc1)S(=O)(=O)c1ccc(C(=O)Nc2nnc(-c3ccccc3OC)o2)cc1 | 67
O=[N+]([O-])c1cccc(/C([O-])=C(/C(=S)Nc2ccccc2)[n+]2ccccc2)c1 | -105*
COCCNC(=O)C(=O)Nc1ccc(Br)cc1 | -103*
O=C(CCS(=O)(=O)c1ccccc1)Nc1ccc(-c2nc3ccccc3s2)c(O)c1 | -93*
O=C(O)CCC(=O)Nc1sc2c(c1C(=O)Nc1ccccc1)CCCCC2 | -78*
Cc1csc(N/N=C/c2ccccn2)n1 | 69
CC(C)C(NC(=O)C1CCCCC1)C(=O)Nc1ccc2c(c1)OCCO2 (stereo not given) | -66*
SMILES | aSyn 5UTR act
O=C(Nc1ccc(Cc2ccncc2)cc1)c1ccc([N+](=O)[O-])o1 | -150*
Cn1c2ccccc2c(=O)c2ccc(-c3ccc4c(c3)OCO4)cc21 | -145*
CC1(C)Cc2c(sc(NC(=O)c3ccccc3)c2C(=O)O)CO1 | -74*
COC(=O)c1c(C)[nH]c(O)c1C=Nc1ccc(C(C)C)cc1 | -71*
Fc1cccc(F)c1-c1nc(-c2ccncc2)no1 | -142*
COC(=O)c1ccc(NC(=O)c2ccc(OC(C)=O)c(OC)c2)cc1 | -148*
Cc1ccc(NC(=O)c2cnn(-c3ccccc3)c2C)c(C)c1 | -212*
COc1ccc(C(=O)COC(=O)c2cccc(-n3cnnn3)c2)c(OC)c1 | -104*
C=CCNc1nc(N)c(C(=O)Nc2cc(C)on2)s1 | -111*
CCc1ccc(NC(=O)c2cnccn2)cc1 | -138*
Cc1nc2ccccc2n1-c1nc(-c2ccco2)cc(C(F)(F)F)n1 | 90
CCN(CC(=O)Nc1ccc2c(c1)OCCO2)C(=O)c1ccc(Cl)cc1Cl | -112*
CCCNS(=O)(=O)c1cccc(C(=O)OCc2cc(=O)oc3cc(OC)ccc23)c1 | -97*
O=C(CSc1ncccn1)c1ccccc1Br | -64*
Oc1ccc(/C=N/Nc2ccc3ccccc3c2)c(O)c1 | -135*
Cc1cccc(C(=O)O/N=C(\N)c2ccc(Cl)cc2)c1 | -108*
Cc1ccc(NC(=S)N2CCn3cccc3C2c2cccnc2)cc1 (stereo not given) | -93*
Cc1cccc(C(=O)O/N=C(\N)c2cccc([N+](=O)[O-])c2)c1 | -157*
CCC(=O)NC(c1cccs1)c1cc(Cl)c2cccnc2c1O (stereo not given) | 86
COc1ccc(-n2nnnc2SCc2nc3ccccc3s2)cc1 | -161*
Cc1ccc(/C=c2/sc3n(c2=O)CCCN=3)o1 | -143*
C=CCNc1nc(-c2ccc(Cl)cc2)cs1 | -238*
C/C(=N\NC(=O)c1nn(C)c(C)c1Br)c1cccc(NC(=O)c2ccoc2C)c1 | -71*
CC(=O)NCCC1CCCCN1C(=O)c1cc(COc2cc(C)ccc2C)on1 (stereo not given) | -144*
COc1cccc(NC(=O)C(=O)NCCCN2CCCC2=O)c1 | -65*
SMILES | aSyn 5UTR act
Cc1ccc2nc(-c3ccncc3)[nH]c2c1 | -120*
CCCOc1ccc(C(=O)NNC(=S)NC(=O)c2ccco2)cc1 | 52
CCOC(=O)c1c2c(n(C)c1C)C(=O)C(=O)c1ccc(Br)cc1-2 | 110
O=C(Nc1ccc([N+](=O)[O-])cc1)N1CCc2ccccc2C1 | -106*
CC(C)C(=O)Nc1ccc(NC(=O)c2ccco2)cn1 | -86*
Cn1ncc(SCc2ccccc2)c(Cl)c1=O | -64*
COc1ccc(CNC(=S)Nc2ccc(F)c(Cl)c2)cc1 | -109*
Cc1cccc(Nc2nnc(SCC(=O)Nc3cccc(S(=O)(=O)N4CCCCC4)c3)s2)c1 | -152*
C(=N\Nc1nc2ccccc2[nH]1)/c1ccccc1 | -175*
Cc1nn(CCOc2ccccc2)c(=O)n1-c1c(F)cccc1F | -108*
O=C(/C=C\c1ccccc1)Nc1ccc(NC(=O)c2ccco2)cc1 | -67*
Cn1nnnc1SCC(=O)Nc1ccc2c(c1)OCCO2 | -86*
CC(=O)c1c(C)[nH]c(C(=O)CSc2nnc(C)s2)c1C | -110*
O=C(Nc1ccc(Cl)cc1Cl)c1ccc2c(=O)n3c(nc2c1)CCC3 | -159*
COC(=O)N1CCc2c(sc(NC(=O)C3=COCCO3)c2C#N)C1 | -126*
Cc1ccc(/C=C/C2=NN(C)C(=O)CC2)cc1 | -104*
Cc1csc(NC(=O)c2ccc(C)o2)n1 | -161*
O=C(NCc1ccccc1)c1cccc(COc2cc(Cl)ccc2Cl)c1 | -143*
COc1cccc(NC2SC(=O)N(c3ccccc3)C2=O)c1 (stereo not given) | -97*
C=CCn1c(C)nc2c(sc3nc4c(cc32)COC(C)(C)C4)c1=O | -130*
CCN(CC)CCCC(C)NC(=O)c1c(NC(=O)c2ccccc2)sc2c1CCCC2 (stereo not given) | -79*
CCOC(=O)c1ccc(N/C=C/C(=O)c2ccccc2)cc1 | -188*
S=C(c1ccc(-c2ccc(Br)cc2)o1)N1CCOCC1 | -178*
CC(=O)Oc1ccccc1C(=O)Nc1ccccc1 | -93*
C/C(=N\NC(=O)C1CC1)c1ccc(NC(=O)c2ccc(Br)o2)cc1 | -110*
SMILES | aSyn 5UTR act
COC(=O)c1ccc(OS(=O)(=O)N(C)C)cc1 | -88*
CC1CCN(c2ccc(-c3ccc(NC(=O)C(F)(F)F)cc3)nn2)CC1 | 71
CC(C)(C)NC(=O)C(=O)N/N=C/c1cccs1 | -120*
CN(C)c1ccc(C(=O)NCC2CCCO2)cc1 (stereo not given) | -107*
c1ccc(-n2ncc3c(NCCCN4CCOCC4)ncnc32)cc1 | -97*
Cn1cccc1C(=O)NNC(=O)c1ccccc1Br | -97*
COc1cc(Cl)ccc1OCc1cc(C(=O)N2C[C@H]3CC[C@H]2C3)no1 | -130*
Fc1ccc(/C=N/NC(=S)Nc2cccnc2)cc1F | -86*
COc1ccccc1NC(=O)c1cc2ccc(O)cc2o/c1=N\O | -97*
CCOC(=O)NC(=O)CSc1nc(-c2ccc(C)c(C)c2)cn1-c1ccccc1 | -154*
CCC(C)c1ccc(OCC(=O)Nc2ccc(Cl)cn2)cc1 (stereo not given) | -72*
Cn1c(-c2ccc(Cl)nc2)nc2ccccc21 | -65*
Cc1ccc(-c2nc3ccsc3c(=O)[nH]2)cc1 | -137*
CCOCC(=O)Nc1cc(C(=O)Nc2cc(C)cc(C)c2)ccc1Cl | -66*
O/C(=C\c1nc2ccccc2nc1/C=C(\O)c1ccccc1)c1ccccc1 | -73*
